Our source for the growth values is PubChem BioAssay (NCI).

The panel holds about 83,000 compounds, 20% with a hit somewhere; the sample as a whole holds those more often.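 Negative percent growth values reflect cell death: -40 means 40% of the cells present at the start died, and -100 means all died.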 A number with no mark means an inactive call. Calls of active or inactive are those of the source.

The test relates to HT29 colon. Nature of the test: NCI-60 one-dose screen, 48 h (100 = growth as untreated, 0 = no growth, -100 = all killed). As to conditions: 10 µM unless noted. Here is the method: Growth inhibition of the HT29 human tumor cell line is measured as a screen for anti-cancer activity. Cells are grown in 96 well plates and exposed to the test compound for 48 hours. Compounds are tested at a single concentration, which is 10^-5 M for most compounds. The reported endpoint is percent growth (GI% or GIPRCNT), where numbers from 0 - 100% represent growth inhibition, and numbers from -100% - 0 represent cell death. For example, a value of 40 represents 60% growth inhibition. A value of 0 means no net growth occurred over the course of the experiment. A value of -40 indicates 40% of cells at the beginning of the experiment died by the end of the experiment. A value of -100 means all cells are dead at the end of the experiment.
NCI-60 Human Tumor Cell Lines Screen was performed using the standard one-dose NCI protocol, which is described in more detail at https://dtp.cancer.gov/discovery_development/nci-60/default.htm.
Compounds with GIPRCNT values below 10 were considered active. Activity score was based on GIPRCNT using the following formula: […]
Score is 0 for GIPRCNT values of 100 or above, 50 for GIPRCNT values of 0, and 100 for GIPRCNT values of -100.
Turning to `OCC(Nc1ncnc2ccc(-c3cnc4cnccn34)cc12)c1ccccc1` (stereo not given), the growth was 83.5%.

Consider `O=C(CCCCCCN1CC(=O)N2[C@@H](C3CC3)c3[nH]c4ccccc4c3C[C@H]2C1=O)NO`, for which the growth was 78.3%.

Consider `CN(C)S(=O)(=O)c1ccc(-c2nc(C(Cl)Cl)nc3cc(-c4ccccc4)nn23)cc1`, for which the growth was 45.6%.

Turning to `O=C(O)c1ccc(-n2c(=O)n(-c3cccc(C(F)(F)F)c3)c(=O)c3cc(-c4ccc(F)cc4F)ccc32)cc1`, the growth was 48.5%.

On to `Cc1[nH]c(C(=O)Nc2ccccc2OCc2cccc(C(=O)NC3CCNC3)c2)c(Cl)c1Cl` (stereo not given), for which the growth is -47.7% (active).

On to `C#CCOc1ccccc1C(OC(=O)c1ccccc1)C(=O)NC(C)(C)C(C)(C)C` (stereo not given), for which the growth was 74.6%.

On to `N#Cc1c(-c2cccs2)cc(-c2cnccn2)nc1SCC(=O)N/N=C/c1ccncc1`, for which the growth is 109%.

Consider `O=C1C(N2CCN(c3ccccc3)CC2)=C(Cl)C(=O)c2ncccc21`, for which the growth was 106%.

In the case of `COc1cc2cc(Oc3ccc(NC(=O)Nc4ccc(F)c(C(F)(F)F)c4)cc3)c(C)nc2cc1OCCN(C)C`, the growth was 66.5%.

For the compound `CC(=O)Nc1ccccc1-c1nc2ccccc2s1`, the growth was 105%.

On to `O=C(CCl)Nc1ccc(NC(=O)c2cc(Cl)ccc2O)c(Cl)c1`, for which the growth was 64.6%.

Take `CN1CC[C@@H]2[C@@]3(C)CC[C@H](O)C(C)(C)[C@@H]3CC[C@@]2(C)[C@]2(C)CC[C@@]3(CO)CCC(C)(C)C[C@@H]3C12` (stereo not given in full): the growth is 40.3%.

Regarding `COC(=O)c1ccc(NC2=C(Cl)C(=O)C(C)=C(C)C2=O)cc1`, the growth is 63.3%.

Take `COC(=O)CCSC1=C(C)C(=O)c2ccccc2C1=O`: the growth is 110%.

As for `N#Cc1cccc(-c2cc(-c3ccc4c(c3)OCCO4)[nH]n2)c1`, the growth is 11.2%.

With `CC/C(=C(/c1ccc(Cl)cc1)c1ccc(OCCN)cc1)c1ccccc1`, the growth was 79.9%.

Take `NC1C2CCC1CN(c1cnc(C(=O)Nc3cc(F)cc4cccnc34)cn1)C2` (stereo not given): the growth was 22.7%.

Consider `NC1[C@H]2CN(c3cnc(C(=O)Nc4cc(F)cc5cccnc45)cn3)C[C@@H]12` (stereo not given in full), for which the growth was 26.9%.

Consider `CC(=C(c1ccc(OCCN(C)C)cc1)c1ccc(OCCN(C)C)cc1)c1ccc(Cl)cc1`, for which the growth is -67.3% (active).

`C#C[C@]1(O)CC[C@H]2[C@@H]3CC=C4c5sc(N6CCN(C)CC6)nc5CC[C@]4(C)[C@H]3CC[C@@]21C`: the growth was 5.26% (active).

Regarding `O=C(/C=C/c1cc(Cl)ccc1Cl)Nc1ncc(Cc2ccc(Cl)cc2)s1`, the growth is -22.8% (active).

Consider `CCOP(=O)(OCC)OC[C@]12CCC(C)(C)C[C@H]1C1=CC[C@@H]3[C@@]4(C)CC[C@H](OP(=O)(OCC)OCC)C(C)(C)[C@@H]4CC[C@@]3(C)[C@]1(C)CC2`, for which the growth was 41.4%.

Turning to `O=C(CCCCCCNC(=O)C(O)(O)C(F)(F)F)Nc1ccc(Br)cc1`, the growth is 2.18% (active).

`CN(C)S(=O)(=O)c1ccc(-c2nc(C(Cl)Cl)nc3cc(-c4ccc(F)cc4)nn23)cc1`: the growth was -5.58% (active).

For the compound `CCN1CCN(c2ccc(NC(=O)Nc3ccc4c(ccn4-c4ccnc(C(=O)NC)c4)c3)cc2C(F)(F)F)CC1`, the growth was -44.5% (active).

Turning to `Cc1ccc(Nc2nc(SC(C)C)nc(-c3ccccc3)c2C#N)cc1`, the growth was 101%.

Turning to `O=C(CSc1nc2ccccc2c(=O)n1-c1ccc(Cl)cc1)N/N=C/c1ccc(Oc2ccc(Cl)cc2)cc1`, the growth is 1.76% (active).

`C[C@@H]1OCC2(CCN(c3cnc(C(=O)Nc4cc(F)cc5cccnc45)cn3)CC2)[C@@H]1N`: the growth is 32.4%.

Consider `O=C1[C@H]2Cc3c([nH]c4ccccc34)[C@H](c3ccc(Br)cc3)N2C(=O)CN1C1CCN(CC2CCCCC2)CC1`, for which the growth was 11%.

Turning to `COc1cc(-c2nc(-c3ccccc3)[nH]c2-c2ccnc(NCCCNS(=O)(=O)c3ccc(C)cc3)n2)ccc1F`, the growth is 69.5%.

On to `O=C(CN1CCN(c2cc(=O)[nH]c3ccc(F)cc23)CC1)N(c1ccccc1)c1ccccc1`, for which the growth is 110%.

For the compound `c1ccc(-c2cn3c(-c4c[nH]c5ccccc45)csc3n2)cc1`, the growth is 63%.

With `Cc1ccc(N2CCN(C3=C(Cl)C(=O)c4ncccc4C3=O)CC2)cc1`, the growth is 106%.

With `CN1CCN(c2ccc(Nc3nc(NCCCNS(=O)(=O)c4ccc(C(F)(F)F)cc4)c4sccc4n3)cc2)CC1`, the growth was -75.8% (active).

In the case of `CCc1nnc(NC(=O)c2cc(-c3ccc(Cl)cc3Cl)oc2C)s1`, the growth is 89.7%.

As for `CN1CCN(CC#CCn2c3c(c4ccccc42)C[C@]2(C)[C@H]4CC=C5[C@@H]6CC(C)(C)CC[C@]6(C(=O)N6CCOCC6)CC[C@@]5(C)[C@]4(C)CC[C@H]2C3(C)C)CC1`, the growth is 12.3%.

`Cc1[nH]c(C(=O)Nc2ccc(C(N)=O)cc2N2CCOC(C)C2)c(Cl)c1Cl` (stereo not given): the growth was 118%.

As for `O=C1[C@@H]2Cc3c([nH]c4ccccc34)[C@H](c3ccc(Cl)cc3)N2C(=O)CN1C1CCN(Cc2ccccc2)CC1`, the growth is 25%.

Take `COc1ccc(-c2c(C(N)=O)c(N)n(Cc3nc4ccccc4[nH]3)c(=O)c2C#N)c(OC)c1`: the growth is 113%.

As for `COc1ccc(C(C)=C(c2ccc(OCCN(C)C)cc2)c2ccc(OCCN(C)C)cc2)cc1`, the growth is -53.5% (active).
